Screening data as filed in PubChem BioAssay.
This excerpt belongs to a sample that is enriched for hits.
IMPase inh = IMPase inhibition in cells | AID 901 | inhibition (IP1 accumulation), % at 46.1 µM | CHO-M1 cells, IP1 accumulation, HTRF TR-FRET ratio | 120,000 tested, under 10 active | P97697; active = well fitted curve in the direction sought with a large enough effect in the signal ratio, not every such curve was filed as active; inconclusive = small, poorly fitted or top-dose-only effect, or a change in a side signal; inactive = no such curve, though single readings can be large or run the other way; the % refers to the signal ratio;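 note: cells stimulated with carbachol in lithium chloride buffer; plate controls were DMSO basal wells for no effect and reference inhibitor wells for full effect; higher means more IMPase inhibition seen as more IP1 and lower FRET ratio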
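Carbachol-driven Gq signalling in CHO-M1 cells (2000/well) generates IP1. Compounds that block IMPase raise IP1 and so reduce the FRET signal from Eu-anti-IP1 and d2-IP1 after a 10 min room-temperature lysis.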
Luciferase inh = blocks Photinus pyralis firefly luciferase activity; purified firefly luciferase, luminescence, 8 min; Potency, µM (titrated, usually from 57.1 µM), without a hit: top-dose activity change, negative = inhibition, usual class: inhibitors; hit rate 2.2% among 72,000; AID 411; P08659; note: potency is the fitted concentration of half-maximal effect; % is set by controls: 0 for no effect and ±100 for the full control effect; nearly all actives have a fitted effect of over 40% in size
Target sequence (P08659 whole entry, looked up): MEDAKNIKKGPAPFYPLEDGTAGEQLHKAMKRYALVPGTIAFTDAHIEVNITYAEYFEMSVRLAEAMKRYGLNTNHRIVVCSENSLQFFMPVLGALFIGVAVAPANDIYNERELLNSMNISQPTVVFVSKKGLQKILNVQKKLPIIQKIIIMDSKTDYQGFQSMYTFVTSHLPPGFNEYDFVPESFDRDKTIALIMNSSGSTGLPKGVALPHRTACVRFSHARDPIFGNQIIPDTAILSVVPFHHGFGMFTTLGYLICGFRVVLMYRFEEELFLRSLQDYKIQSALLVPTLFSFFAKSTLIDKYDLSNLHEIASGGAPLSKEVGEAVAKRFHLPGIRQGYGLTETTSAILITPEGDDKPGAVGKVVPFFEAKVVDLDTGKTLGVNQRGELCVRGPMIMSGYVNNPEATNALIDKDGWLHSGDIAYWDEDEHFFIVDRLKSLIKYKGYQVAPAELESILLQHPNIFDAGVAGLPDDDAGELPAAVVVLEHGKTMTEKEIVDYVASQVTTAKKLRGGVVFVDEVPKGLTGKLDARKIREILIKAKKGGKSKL
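Luminescence read-out after 8 min at room temperature; enzyme reaction used luciferin plus 10 uM ATP (linear range) in imidazole buffer pH 7.2 with KCl, MgCl2, Tween 20 and BSA. Each sample was run as a titration.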
IkB sig inh = IkB pathway inhibition in ABC-DLBCL cells | ABC-DLBCL IkBa-CBG/CBR dual luciferase ratio, 4 h; response scale: scaled: untreated 0%, proteasome inhibitor 100% | Potency, µM (titrated, usually from 57.1 µM), for inactives: top-dose IkBa stabilization activation | hit rate 0.04% among 110,000 | AID 445; active = well fitted curve in the direction sought with a large enough effect in the signal ratio, not every such curve was filed as active; inconclusive = small, poorly fitted or top-dose-only effect, or a change in a side signal; the % refers to the signal ratio;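 note: potency is the fitted concentration of half-maximal effect; the direction sought is a rising ratio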
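In this assay, an IκBα–CBG68 fusion accumulates when IKK-driven degradation is blocked; native CBR normalizes for cell number. OCI-Ly3 cells were treated 4 h with compound and doxycycline, then green and red light read after Chroma-Glo addition.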
Hsp90 Hop PPI = changes Hsp90-Hop TPR2A binding signal, up or down; hit rate 0.44% among 71,000; AID 595; AlphaScreen TPR2A-His6 binding biotin-Hsp90 C-terminal peptide; Potency, µM (doses to about 57 µM), without a hit: at the top dose activity change, negative = inhibition; active = well fitted curve in either direction with a large enough effect; inconclusive = small, poorly fitted or top-dose-only effect, or another doubt; note: potency is the fitted concentration of half-maximal effect; % is set by controls: 0 for no effect and ±100 for the full control effect
p53ts 32C kill = cytotoxicity in p53ts cells at permissive temperature; H1299-p53A138V at 32C, ATP luminescence viability, 24 h; Potency, µM (doses to about 46.1 µM), for the others: at the highest dose activity change, negative = cytotoxicity, actives largely listed as cytotoxic; hit rate 0.93% among 130,000; AID 924;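 note: potency is the fitted concentration of half-maximal effect; 0% = DMSO and -100% = full killing by reference compound; nearly all actives have a fitted effect of over 55% in size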
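Cells: H1299 p53ts (A138V), 600/well, pre-incubated 16–30 h at 37C. Cpd up to 46 uM, 24 h, 32C. Readout: ATPlite luminescence, 20 min RT. Normalization: DMSO vs tamoxifen 100 uM. AC50 by Hill equation.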
p53ts 39C kill = kills p53ts cells at the nonpermissive temperature | H1299-p53A138V viability at 39C, ATP luminescence, 24 h | Potency, µM (highest dose often 46.1 µM), for inactives: top-dose activity change, negative = cell killing, actives largely listed as cytotoxic | hit rate 1.5% among 130,000 | AID 902; note: potency is the fitted concentration of half-maximal effect; % is set by controls: 0 for no effect and ±100 for the full control effect; nearly all actives have a fitted effect of over 55% in size
* hit, by the source's call; ? = inconclusive; . = no result given; ! = repeats disagree; [ ] = another dose, or the depositor's remark. Unless noted, calls come from the whole dose curve; as a rule, active = well fitted curve in the direction sought with a large enough effect; inconclusive = small, poorly fitted or top-dose-only effect, or another doubt; inactive = no such curve, though single readings can be large; an effect the other way counts as inactive or inconclusive.

SMILES	IMPase inh	Luciferase inh	IkB sig inh	Hsp90 Hop PPI	p53ts 32C kill	p53ts 39C kill
CCOC(=O)c1cccc(NC(=O)N2Cc3ccccc3Oc3ncccc32)c1	.	.	?	.	-1%	-11%
CC1=C(c2ccc(C)c(C)c2)S(=O)(=O)N=C1N1CCC(C(=O)NCCc2ccc(Cl)cc2)CC1	.	.	0%	.	?	13µM*
Cc1ccc(OCC(=O)Nc2nnc(S(=O)(=O)N3c4ccccc4CC3C)s2)cc1 (stereo not given)	.	.	-4%	.	-5%	-25%
O=C(Nc1ccc2nc(-c3ccco3)[nH]c2c1)c1cccs1	8	13µM*	9%	-20%	10µM*	13µM*
CCOc1ccc(CNc2cc(C)nc3nc(-c4cccc(C)c4)nn23)cc1OC	.	.	?	.	-28%	7.9µM*
CN(C)c1ccc(N=Nc2cccc3ccoc23)cc1	.	4µM*	19%[11.4 µM]	4µM*	-16%[9.22 µM]	-10%[9.22 µM]
c1cc2c(cc1C1CCCCC1)c1c3n2CCN[C@H]3CCC1	-9	-1%	?	-17%	25µM*	10µM*
Cc1ccc(-c2cc3nc(-c4ccccc4)cc(N4CCOCC4)n3n2)cc1	-9	.	.	.	1%	7%
Cc1ccc(N2CCN(C(=O)c3c(C)oc4ncnc(N5CCOCC5)c34)CC2)c(C)c1	.	.	?	.	3%	4%
COCc1cc(C)nc2sc3c(c12)NC(c1ccccc1C(=O)O)N(c1cccc(C(F)(F)F)c1)C3=O (stereo not given)	.	.	3%	.	0%	1%
Cn1c(/N=C/c2cccs2)nc2ccccc21	-4	.	.	.	-1%	7%
COc1cccc(-n2c(=O)c3sc4ccccc4c3n(CC(=O)Nc3ccccc3C)c2=O)c1	.	.	7%	.	-12%	1%
CSc1ccc2c(c1)N(CC[C@H]1CCCCN1C)c1ccccc1S2	10[20.6 µM]	-4%[25.5 µM]	0%[25.6 µM]	-10%[26 µM]	.	13µM*!
NC(=O)C[C@H](N)C(N)=O	.	2%[11.4 µM]	1%[11.4 µM]	0%[11 µM]	-5%[9.22 µM]	4%[9.22 µM]
O=C(Nc1ccc(OC(=O)c2cccs2)cc1)c1ccco1	4	25µM*	-2%	-1%	-13%	-17%
COc1ccc2nc3c(cc2c1)c(NC(=O)c1cccs1)nn3CC(C)C	3	13µM*	?	25µM*	?	-21%
Cc1ccc2oc(-c3cccc(NC(=O)c4ccc(Br)o4)c3C)nc2c1	1	.	.	.	.	.
Cc1cc(C)cc(OC(=O)c2cc(-c3ccc4c(c3)OCCO4)on2)c1	.	.	2%	.	?	13µM*
Cc1ccc(C(=O)Nc2ncc(Cc3ccc(F)cc3)s2)o1	-1	20µM*	0%	0%	-17%	-13%
COc1ccc(OC)c(CNC(=O)Cn2nc(C)c3nn(-c4ccc(Cl)cc4)c(C)c3c2=O)c1	.	.	?	.	2%	-1%
CCCn1cnc2cc(NCc3ccccn3)ccc21	11	16µM*	?	?	?	?
CCCCCCCCCCCCCCC/C=C\[C@H](O)[C@@H](NC(=O)CCCCCCCCCCCCC)OC (tested in a mixture with another compound)	-3	-1%	-6%	-3%	5%	?
CCN(CC)CCCC(C)Nc1c2ccc(Cl)cc2nc2ccc(OC)cc12 (stereo not given)	.	.	.	.	5µM*	10µM*
OCc1cc(C(O)CNCCCCCCOCCCCc2ccccc2)ccc1O (stereo not given)	0	.	.	.	?	13µM*
CCCC(=O)NC1CC(=O)N(c2ccc3c(c2)OCCO3)C1 (stereo not given)	.	.	1%	.	8%	10%
SMILES	IMPase inh	Luciferase inh	IkB sig inh	Hsp90 Hop PPI	p53ts 32C kill	p53ts 39C kill
Oc1cccc(-c2nc3ccccc3s2)c1	-11	10µM*	6%	-5%	7.9µM*	10µM*
CN(Cc1ccccc1)C(=O)Nc1ccc2c(c1)N(C)C(=O)c1ccccc1S2	.	.	-4%	.	?	13µM*
COc1cccc(CNc2ccc(F)c(Cl)c2)c1OC	4	.	.	.	.	.
CN(C)c1ccc(-c2nc3ccccc3n2C)cc1	-3	0.63µM*	?	-5%	1.6µM*	0.79µM*
COC(=O)c1ccc(NC(=O)CC2C(=O)N(c3cccc(OC)c3)C(=O)N2Cc2ccco2)cc1 (stereo not given)	.	.	3%	.	1%	-22%
CCn1cc2nc(SCc3ccc(F)cc3)n(Cc3ccc(Cl)cc3)c(=O)c2n1	.	.	?	.	-4%	13µM*
CN(C(=O)c1ccc2c(c1)N(Cc1cccc(Cl)c1)C(=O)c1ccccc1S2(=O)=O)C1CCCCC1	.	.	?	.	25%	8%
Cc1ccc(CNC(=O)c2ccc(Cn3c(=O)c4ccccc4n(CC(=O)Nc4c(C)cc(C)cc4C)c3=O)cc2)cc1	16	.	19%	.	16µM*	-29%
CCC(=O)Nc1ccc(NC(=O)c2ccccn2)cn1	-5	40µM*	?	-3%	?	?
COCCn1c(C)cc(C(=O)CSc2nnc3ccccn23)c1C	-3	10µM*	0%	-6%	?	?
Cc1ccc(-c2noc(-c3nnn(CC(=O)Nc4cccc(C(F)(F)F)c4)c3N)n2)cc1	.	.	0%	.	-25%	?
O=C(Nc1ccccc1C(F)(F)F)N1CCC(CN2CCc3ccccc3C2)CC1	.	.	.	.	-20%	.
COc1cc2ccccc2cc1C(=O)Nc1cccc(-c2nc3cc(C)c(C)cc3o2)c1C	5	.	7%	.	-7%	9%
O=C(Nc1cccs1)Nc1cc(C(F)(F)F)ccc1Cl	.	.	?	.	-14%	25µM*
COc1ccc(-c2nc3cc(NC(=O)c4ccc(C)cc4)ccc3o2)cc1Cl	-1	.	2%	.	9%	?
O=C(O)c1cc2c(s1)-c1ccccc1OC2	-9	1%	2%	1%	6%	-2%
COc1ccc(/C=N/n2cc(-c3ccccc3)nc2N)cc1	3	-3%	?	-8%	5%	-4%
O=C(CSc1ccc(-c2nc3ccccc3[nH]2)cn1)N1CCN(C(=O)c2ccco2)CC1	1	20µM*	?	-3%	?	-27%
CCOc1cc2sc(N3CCC(C(=O)Nc4ccccc4Cl)CC3)nc2cc1Br	.	.	?	.	-2%	-20%
CCc1ccc(NC(=O)c2cc(C(C)C)on2)cc1	15	13µM*	?	26%	-21%	-29%
COc1ccc(-c2cn3c(C)c(C(=O)Nc4cccc(NC(C)=O)c4)sc3n2)cc1	6	13µM*	?	0%	-10%	-4%
O=C(Nc1ccc2nc(SCC(=O)N3CCOCC3)sc2c1)c1ccccc1Cl	.	.	?	.	-25%	-7%
